# Data as given in PubChem BioAssay (NCATS).
# Inconclusive results are not listed. Unmarked numbers belong to inactive results. Calls of active or inactive are those of the source. Calls follow the shape of the dose curve; as a rule, active = well fitted inhibition curve with a large enough effect; inconclusive = small, poorly fitted or top-dose-only effect; inactive = flat fitted curve, though single readings scatter.
# Assay: qHTS profiling for inhibitors of Plasmodium falciparum proliferation (AID 504749); also: nearly all actives have a fitted effect of over 60% in size;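 as to activity, negative = inhibition: 0% = DMSO vehicle and full inhibition = artemisinin control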
# Settings: P. falciparum in erythrocytes, SYBR Green DNA, 72 h; at 12.8 µM (top of the series); parasite line A
# Excerpt: NIH National Institute of Allergy and Infectious Diseases [NIAID] NIH Chemical Genomics Center [NCGC] MLPCN Grant: None Assay Provider: Xinzhuan Su, NIAID NCGC Assay Overview: Plasmodium falciparum is a virulent malarial parasite that kills 1-2 million people worldwide each year. Transmitted by mosquitoes, the sporozoite form of the parasite enters the blood stream to infect hepatocytes, where they become merozoites that infect red blood cells (erythrocytes). Within erythrocytes, merozoites begin a […] cycle of growth and division, after which the parasite is released to infect new red blood cells. Gametocytes, which form within erythrocytes as well, circulate in the bloodstream and are ingested by the mosquito, thereby completing the life cycle. To profile malarial isolates for differential chemical responses and to identify inhibitors of malarial growth, an assay that measures P. falciparum growth and replication within erythrocytes was employed. This assay uses a DNA binding fluorescent dye (SYBR Green) to detect parasite DNA following cell lysis. Because mature erythrocytes lack DNA, only Plasmodium-derived DNA is detected.
# NCGC Assay Protocol Summary: The SYBR Green viability assay was adapted from a method described previously (Plouffe et al., 2008). For screening 3 ul culture medium was dispensed into 1536 well black clear bottom plates (Aurora Biotechnologies) using a Multidrop Combi (Thermo Fisher Scientific Inc.), 23 nL compounds in DMSO were added by a pin tool (Kalypsys), and 5 ul of erythrocytes infected with P. falciparum (0.3% parasitemia, 2.5% hematocrit final concentration) were added. The plates were incubated at 37 C in a humidified incubator in 5% CO2 for 72 h, and 2 ul lysis buffer (20 mM Tris HCl, 10 mM EDTA, 0.16% saponin, 1.6% triton X, 10X SYBR Green I supplied as 10,000X […] by Invitrogen) was added to each well. The plates were mixed for 25 sec with gentle shaking and incubated overnight at room temperature in the dark. The following morning, fluorescence intensity at 485(14) nm excitation and 535(25) nm emission wavelengths was measured on an EnVision (Perkin Elmer) plate reader. Plate reads were normalized relative to the control inhibitor (0.29 uM artemisinin) and vehicle (DMSO) wells present on each plate and then corrected by an algorithm using vehicle-only control plates at the beginning and end of the compound plate stack.
# Potency is read from the fitted curve at half-maximal effect.
row,Compound,"activity, negative = inhibition [%]"
1,O=C(O)c1ccccc1-c1c2cc(Br)c(=O)cc-2oc2[c]([Hg])c(O)c(Br)cc12,23.4

# Same assay, conditions: P. falciparum in erythrocytes, SYBR Green DNA, 72 h; at 12.8 µM (top of the series); parasite line B
row,Compound,"activity, negative = inhibition [%]"
1,O=C(O)c1ccccc1-c1c2cc(Br)c(=O)cc-2oc2[c]([Hg])c(O)c(Br)cc12,5.61

# Same assay, conditions: P. falciparum in erythrocytes, SYBR Green DNA, 72 h; at 28.7 µM (top of the series); parasite line A
row,Compound,"activity, negative = inhibition [%]"
1,C[N+](C)(C)CC(=O)[O-],11.4
2,CCN(CC)CCO[C@H]1CC[C@@]2(C)C(=CC[C@@H]3[C@H]2CC[C@]2(C)C(=O)CC[C@H]32)C1,-0.0219
3,CCN1C[C@]2(COC)[C@H](O)C[C@H](OC)[C@]34C1C([C@H](OC)[C@H]23)[C@]1(OC(C)=O)C2[C@@H](OC(=O)c3ccccc3)C(O)(C[C@H]24)[C@@H](OC)[C@@H]1O,-2.64
4,CO[C@H]1[C@@H](O)CC(OC2[C@@H](O)CC(OC3[C@@H](O)C[C@H](OC4CC[C@@]5(C)C(CCC6C5CC(O)[C@]5(C)[C@H](C7=CC(=O)OC7)CCC65O)C4)O[C@@H]3C)O[C@@H]2C)O[C@@H]1C (stereo partly specified),-4.67

# Same assay, conditions: P. falciparum in erythrocytes, SYBR Green DNA, 72 h; at 28.7 µM (top of the series); parasite line B
row,Compound,"activity, negative = inhibition [%]"
1,C[N+](C)(C)CC(=O)[O-],8.81
2,CCN(CC)CCO[C@H]1CC[C@@]2(C)C(=CC[C@@H]3[C@H]2CC[C@]2(C)C(=O)CC[C@H]32)C1,10.7
3,CCN1C[C@]2(COC)[C@H](O)C[C@H](OC)[C@]34C1C([C@H](OC)[C@H]23)[C@]1(OC(C)=O)C2[C@@H](OC(=O)c3ccccc3)C(O)(C[C@H]24)[C@@H](OC)[C@@H]1O,-26.7
4,CO[C@H]1[C@@H](O)CC(OC2[C@@H](O)CC(OC3[C@@H](O)C[C@H](OC4CC[C@@]5(C)C(CCC6C5CC(O)[C@]5(C)[C@H](C7=CC(=O)OC7)CCC65O)C4)O[C@@H]3C)O[C@@H]2C)O[C@@H]1C (stereo partly specified),10.4

# Same assay, conditions: P. falciparum in erythrocytes, SYBR Green DNA, 72 h; parasite line A
row,Compound,Potency
1,Oc1cc[c]([Hg][Cl])cc1,7.94 µM (active)
2,CCCCCCCCCC[N+](C)(C)CCCCCCCCCC,5.01 µM (active)
3,CC(C)[C@@]1(NC(=O)[C@H]2CC3c4cccc5[nH]cc(c45)C[C@H]3N(C)C2)O[C@@]2(O)C3CCCN3C(=O)[C@@H](Cc3ccccc3)N2C1=O (stereo partly specified),6.31 µM (active)

# Same assay, conditions: P. falciparum in erythrocytes, SYBR Green DNA, 72 h; parasite line B
row,Compound,Potency
1,Oc1cc[c]([Hg][Cl])cc1,10 µM (active)
2,CCCCCCCCCC[N+](C)(C)CCCCCCCCCC,6.31 µM (active)
3,CC(C)[C@@]1(NC(=O)[C@H]2CC3c4cccc5[nH]cc(c45)C[C@H]3N(C)C2)O[C@@]2(O)C3CCCN3C(=O)[C@@H](Cc3ccccc3)N2C1=O (stereo partly specified),5.01 µM (active)
